Assay results published in the supplement of paper PMC10849652.
Of roughly 8,800 targets only a part is listed; those with a hit were picked by preference. About 0.5% of all pairs of compound and target were hits.

Key:
Assay in all cases: log2 fold change, soluble protein after heating vs DMSO (PISA); higher = thermal stabilisation; K562 lysate, 10 uM; active = over 0.2 and 3.5 SD of the protein, either way, in both replicates (recomputed)
[1] = compound: C1=CC=C(C=C1)[C@H](COC2=CC3=C(C=C2)NC(=O)N3)NC(=O)C4=CC=CN(C4=O)CC5=CC(=C(C=C5)F)F
Procedure, shortened: (§1)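 Quantification was by TMTpro 16plex LC-MS/MS with equalised channel sums, applied to the supernatant after 21,000xg for 90 min. Samples were crude K562 extract at 1 mg/mL protein in PBS pH 7.4 with 1 mM MgCl2, treated with 10 μM compound for 30 min, heated for 3 min across 48°C-58°C, pooled and brought to 0.5% NP-40 at 4°C. Values are log-two fold changes in thermal stability relative to solvent controls, from duplicates.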

[2] = compound: CC1=C(SC2=C1C(=N[C@H](C3=NN=C(N32)C)CC(=O)N)C4=CC=C(C=C4)Cl)C
Procedure, shortened: as §1

[3] = compound: CC1=C2C(=CC=C1)N=C(N(C2=O)C3=CC=CC=C3C)CN4C=NC5=C(N=CN=C54)N
Procedure, shortened: as §1

[4] = compound: Cc1sc2c(c1C)C(c1ccc(Cl)cc1)=N[C@@H](CC(=O)OC(C)(C)C)c1nnc(C)n1-2
Procedure, shortened: as §1

[5] = compound: c1ccc([C@@H]2C[C@H]2NC2CCNCC2)cc1
Procedure, shortened: as §1

Measured: log2 fold change

TUBB (UniProt P07437)
UniProt P07437, sequence (P07437 whole entry, looked up): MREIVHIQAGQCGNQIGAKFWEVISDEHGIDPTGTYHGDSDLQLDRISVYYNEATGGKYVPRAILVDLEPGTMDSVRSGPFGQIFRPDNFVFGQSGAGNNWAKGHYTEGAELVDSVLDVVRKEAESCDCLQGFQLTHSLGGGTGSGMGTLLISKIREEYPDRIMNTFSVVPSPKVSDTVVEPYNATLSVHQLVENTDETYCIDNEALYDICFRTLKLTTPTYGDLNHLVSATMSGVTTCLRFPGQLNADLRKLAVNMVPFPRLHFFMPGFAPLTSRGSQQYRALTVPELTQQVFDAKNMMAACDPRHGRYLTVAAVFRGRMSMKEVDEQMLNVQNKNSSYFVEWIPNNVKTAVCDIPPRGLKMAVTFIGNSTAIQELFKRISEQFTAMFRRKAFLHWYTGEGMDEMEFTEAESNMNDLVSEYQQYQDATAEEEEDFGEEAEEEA
inactive: [1] 0.025 | [2] 0.027 | [3] -0.005 | [4] 0.014 | [5] -0.001

TOR3A (UniProt Q9H497)
UniProt Q9H497, sequence (Q9H497 whole entry, looked up): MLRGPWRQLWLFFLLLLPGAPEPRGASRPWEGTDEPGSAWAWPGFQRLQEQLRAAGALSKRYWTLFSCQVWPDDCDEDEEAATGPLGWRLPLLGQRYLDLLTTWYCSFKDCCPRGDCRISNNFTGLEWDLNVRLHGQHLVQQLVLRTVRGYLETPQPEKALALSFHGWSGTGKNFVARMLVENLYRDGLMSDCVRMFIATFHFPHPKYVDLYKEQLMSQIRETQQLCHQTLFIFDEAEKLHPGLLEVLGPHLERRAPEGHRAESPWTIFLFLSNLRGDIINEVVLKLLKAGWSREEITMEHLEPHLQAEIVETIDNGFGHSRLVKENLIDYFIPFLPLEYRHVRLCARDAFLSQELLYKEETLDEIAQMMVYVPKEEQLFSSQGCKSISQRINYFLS
inactive: [1] -0.009 | [2] -0.025 | [3] 0.013 | [4] 0.018 | [5] -0.008

TSFM (UniProt P43897)
inactive: [1] 0.006 | [2] 0.007 | [3] 0.027 | [4] 0.066 | [5] -0.092

TTC37 (UniProt Q6PGP7)
inactive: [1] -0.08 | [2] 0.044 | [3] 0.16 | [4] -0.3

TUBA1B (UniProt P68363)
inactive: [1] -0.006 | [2] 0.014 | [3] 0.004 | [4] 0.015 | [5] -0.03

TTF2 (UniProt Q9UNY4)
UniProt Q9UNY4, sequence (Q9UNY4 whole entry, looked up): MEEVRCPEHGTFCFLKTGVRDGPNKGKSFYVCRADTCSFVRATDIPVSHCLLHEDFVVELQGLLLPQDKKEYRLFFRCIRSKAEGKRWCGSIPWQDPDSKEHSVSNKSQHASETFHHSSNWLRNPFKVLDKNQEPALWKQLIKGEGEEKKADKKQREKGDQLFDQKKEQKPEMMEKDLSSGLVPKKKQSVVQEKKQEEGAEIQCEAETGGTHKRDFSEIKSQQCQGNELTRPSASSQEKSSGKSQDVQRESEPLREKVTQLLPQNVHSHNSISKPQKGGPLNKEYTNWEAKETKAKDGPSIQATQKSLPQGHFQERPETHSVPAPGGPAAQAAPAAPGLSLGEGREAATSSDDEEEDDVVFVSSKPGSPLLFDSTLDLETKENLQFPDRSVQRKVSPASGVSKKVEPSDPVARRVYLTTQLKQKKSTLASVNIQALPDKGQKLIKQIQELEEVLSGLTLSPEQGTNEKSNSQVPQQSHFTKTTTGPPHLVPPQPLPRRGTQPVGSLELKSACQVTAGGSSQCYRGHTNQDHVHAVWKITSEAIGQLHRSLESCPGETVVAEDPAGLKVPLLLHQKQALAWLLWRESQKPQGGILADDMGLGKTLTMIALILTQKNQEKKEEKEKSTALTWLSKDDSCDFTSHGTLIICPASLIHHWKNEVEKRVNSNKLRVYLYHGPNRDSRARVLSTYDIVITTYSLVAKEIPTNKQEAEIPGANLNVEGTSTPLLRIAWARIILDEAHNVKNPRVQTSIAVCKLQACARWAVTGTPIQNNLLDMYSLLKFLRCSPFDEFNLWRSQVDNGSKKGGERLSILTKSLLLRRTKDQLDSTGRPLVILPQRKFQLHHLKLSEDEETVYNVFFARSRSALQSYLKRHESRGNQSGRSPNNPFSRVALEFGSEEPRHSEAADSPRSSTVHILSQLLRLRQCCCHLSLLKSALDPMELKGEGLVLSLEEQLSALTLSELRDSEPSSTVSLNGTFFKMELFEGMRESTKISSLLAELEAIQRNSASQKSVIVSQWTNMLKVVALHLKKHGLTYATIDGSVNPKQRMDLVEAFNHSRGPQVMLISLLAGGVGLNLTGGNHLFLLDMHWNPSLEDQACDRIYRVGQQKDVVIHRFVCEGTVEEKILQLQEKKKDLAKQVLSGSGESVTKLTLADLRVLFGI
inactive: [1] -0.092 | [2] 0.029 | [3] 0.003 | [4] 0.127 | [5] 0.003

TCAF2 (UniProt A6NFQ2)
inactive: [1] 0.159 | [2] 0.091 | [3] 0.027 | [4] 0.007 | [5] 0.042

TCF12 isoform 3 (UniProt Q99081)
inactive: [1] 0.062 | [2] -0.072 | [3] 0.014 | [4] -0.048 | [5] -0.046

UFSP2 (UniProt Q9NUQ7)
UniProt Q9NUQ7, sequence (Q9NUQ7 whole entry, looked up): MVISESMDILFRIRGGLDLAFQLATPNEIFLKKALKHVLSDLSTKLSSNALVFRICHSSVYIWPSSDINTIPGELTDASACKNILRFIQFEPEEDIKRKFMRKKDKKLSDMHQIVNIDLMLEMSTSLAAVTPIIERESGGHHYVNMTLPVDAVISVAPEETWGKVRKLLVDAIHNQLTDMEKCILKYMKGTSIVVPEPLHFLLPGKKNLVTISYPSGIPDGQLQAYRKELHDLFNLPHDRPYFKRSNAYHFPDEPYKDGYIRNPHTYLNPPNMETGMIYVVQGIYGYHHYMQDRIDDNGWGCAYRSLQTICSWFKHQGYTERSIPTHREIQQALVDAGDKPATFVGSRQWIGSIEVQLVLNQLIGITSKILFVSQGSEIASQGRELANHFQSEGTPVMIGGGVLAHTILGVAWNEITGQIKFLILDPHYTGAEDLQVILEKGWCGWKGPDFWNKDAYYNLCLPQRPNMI
inactive: [1] 0.059 | [2] 0 | [3] 0.057 | [4] -0.04 | [5] 0.022

TOPBP1 (UniProt Q92547)
inactive: [1] 0.012 | [2] 0.001 | [3] 0.026 | [4] -0.016 | [5] 0.099

TPM1 (UniProt H7BYY1)
inactive: [1] -0.028 | [2] 0.017 | [3] 0.059 | [4] 0.031 | [5] 0.023

TBL2 (UniProt Q9Y4P3)
inactive: [1] 0.01 | [2] 0.057 | [3] 0.033 | [4] 0.039 | [5] 0.071

UBA1 (UniProt P22314)
inactive: [1] -0.018 | [2] 0.043 | [3] 0 | [4] 0.045 | [5] 0.04

TPM1 isoform 4 (UniProt P09493)
inactive: [1] -0.008 | [2] -0.012 | [3] 0 | [4] 0.003 | [5] 0.056

TIMM44 (UniProt O43615)
inactive: [1] -0.062 | [2] 0 | [3] 0.034 | [4] -0.035 | [5] -0.003

UBP1 (UniProt Q9NZI7)
inactive: [1] 0.082 | [2] -0.057 | [3] -0.018 | [4] 0.009 | [5] 0.056

TMEM14C (UniProt Q9P0S9)
inactive: [1] -0.131 | [2] -0.031 | [3] 0.14 | [4] -0.015

UGDH (UniProt O60701)
inactive: [1] 0.003 | [2] 0.001 | [3] -0.004 | [4] -0.056 | [5] 0.026

TFCP2 (UniProt Q12800)
inactive: [1] 0.044 | [2] -0.013 | [3] 0.004 | [4] -0.013 | [5] -0.103

TUBA4A (UniProt P68366)
inactive: [1] -0.068 | [2] 0.013 | [3] 0.03 | [4] -0.024 | [5] 0.019

TUBGCP4 (UniProt Q9UGJ1)
inactive: [1] -0.005 | [2] 0.019 | [3] 0.012 | [4] -0.027 | [5] -0.007

TRIP13 (UniProt Q15645)
inactive: [1] 0.006 | [2] 0.015 | [3] 0.018 | [4] 0.01 | [5] 0.049

TRAPPC6A isoform 2 (UniProt O75865)
UniProt O75865, sequence (O75865 whole entry, looked up): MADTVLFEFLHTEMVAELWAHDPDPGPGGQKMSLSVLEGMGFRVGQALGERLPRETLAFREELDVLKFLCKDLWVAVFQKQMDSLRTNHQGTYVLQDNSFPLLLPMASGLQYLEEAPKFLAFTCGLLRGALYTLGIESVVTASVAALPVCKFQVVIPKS
inactive: [1] 0.025 | [2] 0.046 | [3] -0.043 | [4] -0.003 | [5] 0.014

TTC4 (UniProt O95801)
inactive: [1] -0.018 | [2] -0.003 | [3] 0.001 | [4] 0.033 | [5] -0.013

TLK1 isoform 2 (UniProt Q9UKI8)
inactive: [1] 0.005 | [2] -0.02 | [3] -0.026 | [4] -0.025 | [5] -0.072

UBAP2L isoform 1 (UniProt Q14157)
inactive: [1] -0.101 | [2] -0.087

TUBGCP3 (UniProt Q96CW5)
inactive: [1] -0.007 | [2] -0.004 | [3] 0.011 | [4] 0.008 | [5] 0.037

TBC1D8B (UniProt Q0IIM8)
inactive: [1] -0.086 | [2] -0.078 | [3] -0.038 | [4] -0.013 | [5] -0.101

TYMS (UniProt P04818)
inactive: [1] -0.005 | [2] 0.02 | [3] -0.005 | [4] 0.012 | [5] 0.014

TPX2 (UniProt Q9ULW0)
UniProt Q9ULW0, sequence (Q9ULW0 whole entry, looked up): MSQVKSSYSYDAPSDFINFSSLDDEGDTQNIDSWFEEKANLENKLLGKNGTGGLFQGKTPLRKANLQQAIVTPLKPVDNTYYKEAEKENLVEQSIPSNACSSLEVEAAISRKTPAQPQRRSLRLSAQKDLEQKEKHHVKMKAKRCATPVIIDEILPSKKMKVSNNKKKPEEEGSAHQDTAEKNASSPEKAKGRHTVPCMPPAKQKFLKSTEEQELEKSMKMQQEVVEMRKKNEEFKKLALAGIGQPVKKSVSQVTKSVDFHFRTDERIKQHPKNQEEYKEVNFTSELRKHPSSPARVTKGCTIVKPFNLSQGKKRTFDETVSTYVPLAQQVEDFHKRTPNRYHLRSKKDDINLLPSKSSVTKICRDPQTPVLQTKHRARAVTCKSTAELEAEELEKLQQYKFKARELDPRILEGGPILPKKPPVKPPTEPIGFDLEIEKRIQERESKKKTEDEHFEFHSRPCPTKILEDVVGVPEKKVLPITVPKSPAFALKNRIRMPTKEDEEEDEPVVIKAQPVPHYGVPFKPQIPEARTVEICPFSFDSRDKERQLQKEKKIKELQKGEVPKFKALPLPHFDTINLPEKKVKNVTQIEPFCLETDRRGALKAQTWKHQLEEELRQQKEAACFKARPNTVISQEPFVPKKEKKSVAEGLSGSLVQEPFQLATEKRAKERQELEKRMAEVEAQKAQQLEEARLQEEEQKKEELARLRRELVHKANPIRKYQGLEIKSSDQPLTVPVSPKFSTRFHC
inactive: [1] 0.04 | [2] -0.006 | [3] 0.008 | [4] -0.003 | [5] 0

TIMELESS (UniProt Q9UNS1)
inactive: [1] -0.013 | [2] 0.011 | [3] 0.01 | [4] 0.012 | [5] 0.02

TUBB2A (UniProt Q13885)
UniProt Q13885, sequence (Q13885 whole entry, looked up): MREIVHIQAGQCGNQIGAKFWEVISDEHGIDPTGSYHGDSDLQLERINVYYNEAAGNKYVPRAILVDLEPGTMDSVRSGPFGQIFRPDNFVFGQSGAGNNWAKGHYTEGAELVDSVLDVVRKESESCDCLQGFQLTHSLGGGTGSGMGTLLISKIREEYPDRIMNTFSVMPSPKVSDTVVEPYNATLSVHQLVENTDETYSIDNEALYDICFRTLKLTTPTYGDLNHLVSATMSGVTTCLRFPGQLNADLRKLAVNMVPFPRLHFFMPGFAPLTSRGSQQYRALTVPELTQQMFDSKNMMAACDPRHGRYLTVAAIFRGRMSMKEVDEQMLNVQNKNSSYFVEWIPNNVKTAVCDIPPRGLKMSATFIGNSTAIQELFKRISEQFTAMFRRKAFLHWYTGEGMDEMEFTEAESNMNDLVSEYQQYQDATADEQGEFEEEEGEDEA
inactive: [1] 0.017 | [2] 0.01 | [3] 0 | [4] 0.003 | [5] -0.015

UBE2D1 (UniProt P51668)
inactive: [1] 0.056 | [2] 0.066 | [3] 0.02 | [4] -0.082 | [5] 0.016

UBL5 (UniProt Q9BZL1)
inactive: [1] 0.063 | [2] 0.008 | [3] -0.06 | [4] 0.005 | [5] -0.167

TMPO isoform 2 (UniProt P42167)
inactive: [1] 0.11 | [2] 0.088 | [3] 0.033 | [4] -0.069

THEMIS2 (UniProt Q5TEJ8)
inactive: [1] 0.046 | [2] 0 | [3] 0.019 | [4] 0.052 | [5] -0.054

TYW3 (UniProt Q6IPR3)
inactive: [1] 0.082 | [2] 0.006 | [3] 0.065 | [4] -0.029 | [5] -0.067

TRAPPC12 (UniProt Q8WVT3)
inactive: [1] 0.005 | [2] -0.016 | [3] -0.023 | [4] 0.003 | [5] 0.015

TBK1 (UniProt Q9UHD2)
inactive: [1] -0.012 | [2] 0.021 | [3] -0.031 | [4] -0.003 | [5] -0.023

TK1 (UniProt P04183)
UniProt P04183, sequence (P04183 whole entry, looked up): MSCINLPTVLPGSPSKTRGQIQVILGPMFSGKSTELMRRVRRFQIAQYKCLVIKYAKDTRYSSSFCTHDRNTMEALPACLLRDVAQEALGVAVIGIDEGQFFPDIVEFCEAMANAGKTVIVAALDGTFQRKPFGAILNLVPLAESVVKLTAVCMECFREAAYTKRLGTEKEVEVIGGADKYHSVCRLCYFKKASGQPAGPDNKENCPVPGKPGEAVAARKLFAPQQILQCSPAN
inactive: [1] 0.006 | [2] 0.037 | [3] -0.017 | [4] -0.045 | [5] -0.116

TMPO (UniProt P42167)
inactive: [1] -0.017 | [2] 0.044 | [3] -0.042 | [4] 0.042 | [5] -0.023

TNIK (UniProt C9J338)
inactive: [1] -0.028 | [2] 0.067 | [3] 0.135 | [4] -0.225 | [5] -0.375

TUBB3 (UniProt Q13509)
inactive: [1] 0.014 | [2] -0.005 | [3] 0.008 | [4] 0.008 | [5] 0.01

TPM3 isoform 2 (UniProt P06753)
inactive: [1] -0.02 | [2] 0.01 | [3] -0.025 | [4] -0.009 | [5] 0.056

TRAPPC10 (UniProt P48553)
inactive: [1] -0.014 | [2] -0.015 | [3] 0.033 | [4] -0.004 | [5] -0.012

TRIM56 (UniProt Q9BRZ2)
UniProt Q9BRZ2, sequence (Q9BRZ2 whole entry, looked up): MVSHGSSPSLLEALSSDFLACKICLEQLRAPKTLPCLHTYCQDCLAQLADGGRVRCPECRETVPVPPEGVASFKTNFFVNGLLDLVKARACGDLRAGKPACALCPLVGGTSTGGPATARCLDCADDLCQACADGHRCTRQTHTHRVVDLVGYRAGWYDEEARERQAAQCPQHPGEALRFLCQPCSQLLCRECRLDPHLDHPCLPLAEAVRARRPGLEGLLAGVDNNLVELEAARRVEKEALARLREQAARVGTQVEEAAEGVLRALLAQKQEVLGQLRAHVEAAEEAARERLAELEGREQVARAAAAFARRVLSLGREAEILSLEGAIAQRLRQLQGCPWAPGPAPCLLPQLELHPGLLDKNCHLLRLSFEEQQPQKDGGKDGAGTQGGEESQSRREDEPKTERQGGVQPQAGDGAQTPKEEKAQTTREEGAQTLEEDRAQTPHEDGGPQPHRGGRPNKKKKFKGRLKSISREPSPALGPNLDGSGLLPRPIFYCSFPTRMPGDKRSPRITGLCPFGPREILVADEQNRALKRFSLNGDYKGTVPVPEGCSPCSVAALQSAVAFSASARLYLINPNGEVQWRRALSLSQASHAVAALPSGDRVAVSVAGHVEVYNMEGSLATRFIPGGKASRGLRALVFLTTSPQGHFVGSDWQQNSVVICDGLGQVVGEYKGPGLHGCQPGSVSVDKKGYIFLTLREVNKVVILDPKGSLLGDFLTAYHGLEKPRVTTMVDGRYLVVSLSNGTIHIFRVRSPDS
inactive: [1] -0.057 | [2] -0.009 | [3] 0.076 | [4] 0.003 | [5] 0.099

UBE2H (UniProt P62256)
UniProt P62256, sequence (P62256 whole entry, looked up): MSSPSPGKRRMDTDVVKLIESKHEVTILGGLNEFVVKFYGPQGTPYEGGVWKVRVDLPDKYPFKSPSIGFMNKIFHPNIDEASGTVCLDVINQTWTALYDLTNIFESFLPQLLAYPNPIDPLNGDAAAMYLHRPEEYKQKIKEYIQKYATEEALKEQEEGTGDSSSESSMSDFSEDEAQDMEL
inactive: [1] 0.024 | [2] 0.02 | [3] 0.012 | [4] -0.046 | [5] 0.095

TTC12 isoform 2 (UniProt Q9H892)
inactive: [1] -0.123 | [2] -0.131 | [3] 0.033 | [4] 0.044 | [5] 0.058

TRMT12 (UniProt Q53H54)
inactive: [1] 0.104 | [2] -0.023 | [3] -0.007 | [4] -0.061 | [5] 0.076

TRIM33 (UniProt H0Y612)
inactive: [1] -0.042 | [2] 0.008 | [3] 0.05 | [4] 0.021 | [5] 0.098

TRMT2A (UniProt Q8IZ69)
inactive: [1] 0.003 | [2] 0.02 | [3] 0.003 | [4] 0.02 | [5] 0.027

TBC1D2B (UniProt Q9UPU7)
inactive: [1] -0.024 | [2] 0.139 | [3] -0.048 | [4] -0.065 | [5] -0.008

TTL (UniProt Q8NG68)
inactive: [1] 0.004 | [2] -0.029 | [3] 0.145 | [4] 0.014 | [5] 0.104

TERF2IP (UniProt Q9NYB0)
inactive: [1] 0.023 | [2] -0.006 | [3] -0.077 | [4] -0.03 | [5] 0.116
